Results published in PubChem BioAssay AID1053 (University of Pittsburgh Molecular Library Screening Center, 2008).
“And” between values parts separate entries of the source, which are not always exact repeats. Identical values can stand only once. A number with no mark means an inactive call. The source made the active and inactive calls. The rule behind the calls is not given here.

Target: Serine/threonine-protein kinase PLK1 (Homo sapiens) (UniProt P53350)
Assay: Plk1 polo box domain binding inhibitors, SAR follow-up, biochemical, fluorescence polarization, purchased analogs (AID 1053)
Details: Plk1 PBD fluorescence polarization peptide binding; at 20 µM; hits give high values

Sequence of Serine/threonine-protein kinase PLK1 (Homo sapiens) (P53350 whole entry, looked up, the tested form may be a part): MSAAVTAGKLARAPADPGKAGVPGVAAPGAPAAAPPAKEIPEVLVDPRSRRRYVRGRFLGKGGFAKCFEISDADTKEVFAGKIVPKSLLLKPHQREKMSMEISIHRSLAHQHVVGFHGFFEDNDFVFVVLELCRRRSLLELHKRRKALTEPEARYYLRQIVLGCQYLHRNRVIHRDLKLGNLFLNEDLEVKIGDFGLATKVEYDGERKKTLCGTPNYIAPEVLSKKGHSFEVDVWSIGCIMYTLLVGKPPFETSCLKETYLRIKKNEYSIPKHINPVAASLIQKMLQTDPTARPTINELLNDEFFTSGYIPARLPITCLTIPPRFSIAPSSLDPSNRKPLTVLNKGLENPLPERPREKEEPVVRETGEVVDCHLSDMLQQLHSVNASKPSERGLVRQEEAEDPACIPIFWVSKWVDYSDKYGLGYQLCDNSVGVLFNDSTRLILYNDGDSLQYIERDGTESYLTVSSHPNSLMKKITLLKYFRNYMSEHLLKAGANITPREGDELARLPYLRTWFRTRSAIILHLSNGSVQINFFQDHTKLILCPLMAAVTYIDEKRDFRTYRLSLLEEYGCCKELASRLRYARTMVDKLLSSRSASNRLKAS

| Compound | inhibition |
| --- | --- |
| CCOC(=O)c1ccc(N=C(c2ccccc2)c2c(O)n(C)c(=O)n(C)c2=O)cc1 | -58.1% |
| COc1cc(C=C2C(=O)NC(=O)NC2=O)cc(Cl)c1O | -40.9% |
| O=C1NC(=O)C(=Cc2cccn2-c2ccc([N+](=O)[O-])cc2)C(=O)N1 | -40.9% |
| O=C1NC(=O)C(=Cc2c3ccccc3cc3ccccc23)C(=O)N1 | -41.5% |
| Cc1ccc(-c2nc3c(=O)n(C)c(=O)nc-3n(C)n2)cc1 | 43.1% |
| CCN(CC)CCOC(=O)c1ccc(N=Cc2c(O)[nH]c(=O)[nH]c2=O)cc1 | -148% and -184% |
| Cn1c(O)c(C(=O)c2ccccc2Cl)c(=O)n(C)c1=O | -36.4% |
| COc1cc(Br)cc(C=C2C(=O)NC(=O)NC2=O)c1O | -39.8% |
| CCn1nc(-c2ccccc2)nc2c(=O)n(C)c(=O)nc1-2 | -2.54% |
| CCCC(=O)c1c(O)[nH]c(=O)[nH]c1=O | -47.7% and -64.6% |
| Cn1nc(-c2ccccc2)nc2c(=O)n(C)c(=O)nc1-2 | 31.4% |
| CCn1nc(-c2ccccc2Cl)nc2c(=O)n(C)c(=O)nc1-2 | 43.6% |
| CCn1nc(-c2ccc([N+](=O)[O-])cc2)nc2c(=O)n(C)c(=O)nc1-2 | 60.6% (active) |
